# Measured values published in the supplement of paper PMC8728848.
# Shown is part of a subset that was picked to be rich in the strongest signals.
# B1: CFEM-PPl (Pichia pastoris), F2QPV1 (protein)
# chain: AVATPPACLLACAAEVVKESSDCDALNNIQCICENEGSAIHACLESTCPDGLSSTALQSFEDVCESVGTEANLDE
# Legend:
# Experiment in all cases: glycan array binding signal (z-score within array); higher = stronger binding
# Settings in all cases: glycan notation: IUPAC condensed, linker removed
# [1] = target: Fuc(a1-2)Gal(b1-3)GalNAc(b1-3)Gal(a1-4)Gal(b1-4)Glc
# Outline: (§1)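 The binding signal is a Z-score computed within each array and averaged over linkers. Arrays of the same protein sequence at different concentrations or buffers were also averaged together. Data originate from 3228 arrays in the Consortium for Functional Glycomics database, kept only where the protein sequence was available.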
# [2] = target: Fuc(a1-2)Gal(b1-3)GlcNAc(b1-3)Gal(b1-4)Glc
# Outline: as §1
# [3] = target: Fuc(a1-2)Gal(b1-3)[Fuc(a1-4)]GlcNAc
# Outline: as §1
# [4] = target: Fuc(a1-2)Gal(b1-4)Glc
# Outline: as §1
# [5] = target: Fuc(a1-2)[Gal(a1-3)]Gal(b1-4)GlcNAc(b1-2)Man(a1-3)[Fuc(a1-2)[Gal(a1-3)]Gal(b1-4)GlcNAc(b1-2)Man(a1-6)]Man(b1-4)GlcNAc(b1-4)GlcNAc
# Outline: as §1
# [6] = target: Fuc(a1-2)[Gal(a1-4)]Gal(b1-4)GlcNAc
# Outline: as §1
# [7] = target: Fuc(a1-2)[GalNAc(a1-3)]Gal(b1-3)GlcNAc(b1-2)Man(a1-3)[Fuc(a1-2)[GalNAc(a1-3)]Gal(b1-3)GlcNAc(b1-2)Man(a1-6)]Man(b1-4)GlcNAc(b1-4)GlcNAc
# Outline: as §1
# [8] = target: Fuc(a1-2)[GalNAc(a1-3)]Gal(b1-4)[Fuc(a1-3)]GlcNAc(b1-3)GalNAc
# Outline: as §1
# [9] = target: Fuc(a1-3)[Gal(b1-4)]GlcNAc(b1-6)GalNAc
# Outline: as §1
# [10] = target: Gal(a1-3)Gal(b1-3)GlcNAc(b1-2)Man(a1-3)[Gal(a1-3)Gal(b1-3)GlcNAc(b1-2)Man(a1-6)]Man(b1-4)GlcNAc(b1-4)GlcNAc
# Outline: as §1
# [11] = target: Gal(a1-3)Gal(b1-3)GlcNAc(b1-3)GalNAc
# Outline: as §1
# [12] = target: Gal(a1-3)GalNAc
# Outline: as §1
# [13] = target: Gal(b1-3)Gal
# Outline: as §1
# [14] = target: Gal(b1-3)Gal(b1-4)GlcNAc
# Outline: as §1
# [15] = target: Gal(b1-3)GalNAc
# Outline: as §1
# [16] = target: Gal(b1-3)GalNAc(a1-3)[Fuc(a1-2)]Gal(b1-4)Glc
# Outline: as §1
# [17] = target: Gal(b1-3)GalNAc(b1-3)Gal
# Outline: as §1
# [18] = target: Gal(b1-3)GalNAc(b1-4)Gal(b1-4)Glc
# Outline: as §1
# [19] = target: Gal(b1-3)GalNAc(b1-4)[Neu5Ac(a2-3)]Gal(b1-4)Glc
# Outline: as §1
# [20] = target: Gal(b1-3)GlcNAc6S
# Outline: as §1
# [21] = target: Gal(b1-3)[Fuc(a1-4)]GlcNAc
# Outline: as §1
# [22] = target: Gal(b1-3)[GlcNAc(b1-6)]GalNAc
# Outline: as §1
# [23] = target: Gal(b1-3)[Neu5Ac(a2-6)]GalNAc
# Outline: as §1
# [24] = target: Gal(b1-4)Glc6S
# Outline: as §1
# [25] = target: Gal(b1-4)GlcNAc(b1-2)Man(a1-3)Man(b1-4)GlcNAc(b1-4)GlcNAc
# Outline: as §1
# [26] = target: Gal(b1-4)GlcNAc(b1-2)Man(a1-3)[GlcNAc(b1-4)][Gal(b1-4)GlcNAc(b1-2)Man(a1-6)]Man(b1-4)GlcNAc(b1-4)GlcNAc
# Outline: as §1
# [27] = target: Gal(b1-4)GlcNAc(b1-2)[Gal(b1-4)GlcNAc(b1-6)]Man(a1-6)[Gal(b1-4)GlcNAc(b1-2)Man(a1-3)]Man(b1-4)GlcNAc(b1-4)[Fuc(a1-6)]GlcNAc
# Outline: as §1
# [28] = target: Gal(b1-4)GlcNAc(b1-3)Gal(b1-4)GlcNAc(b1-3)GalNAc
# Outline: as §1
# [29] = target: Gal3S(b1-4)[Fuc(a1-3)]GlcNAc
# Outline: as §1
# [30] = target: Gal3S6S(b1-4)GlcNAc6S
# Outline: as §1
# [31] = target: Gal6S(b1-4)GlcNAc6S
# Outline: as §1
# [32] = target: GlcA(b1-6)Gal
# Outline: as §1
# [33] = target: GlcNAc(a1-6)Gal(b1-4)GlcNAc
# Outline: as §1
# [34] = target: GlcNAc(b1-2)Man(a1-3)[GlcNAc(b1-4)][GlcNAc(b1-2)Man(a1-6)]Man(b1-4)GlcNAc(b1-4)[Fuc(a1-6)]GlcNAc
# Outline: as §1
# [35] = target: GlcNAc(b1-3)Gal(b1-4)GlcNAc(b1-3)Gal(b1-4)GlcNAc(b1-3)Gal(b1-4)GlcNAc(b1-2)Man(a1-3)[GlcNAc(b1-3)Gal(b1-4)GlcNAc(b1-3)Gal(b1-4)GlcNAc(b1-3)Gal(b1-4)GlcNAc(b1-2)Man(a1-6)]Man(b1-4)GlcNAc(b1-4)[Fuc(a1-6)]GlcNAc
# Outline: as §1
# [36] = target: GlcNAc(b1-3)[GlcNAc(b1-4)][GlcNAc(b1-6)]GlcNAc
# Outline: as §1
# [37] = target: Man(a1-2)Man(a1-6)[Man(a1-3)]Man(a1-6)[Man(a1-2)Man(a1-2)Man(a1-3)]Man
# Outline: as §1
# [38] = target: Man(a1-3)[Man(a1-6)]Man(a1-6)[Man(a1-3)]Man
# Outline: as §1
# [39] = target: Neu5Ac(a2-3)Gal(b1-4)GlcNAc(b1-3)Gal(b1-4)[Fuc(a1-3)]GlcNAc
# Outline: as §1
# [40] = target: Neu5Ac(a2-3)Gal(b1-4)[Fuc(a1-3)]GlcNAc(b1-3)Gal(b1-4)[Fuc(a1-3)]GlcNAc(b1-3)Gal(b1-4)[Fuc(a1-3)]GlcNAc
# Outline: as §1
# [41] = target: Neu5Ac(a2-3)Gal(b1-4)[Fuc(a1-3)]GlcNAc6S
# Outline: as §1
# [42] = target: Neu5Ac(a2-6)Gal(b1-4)GlcNAc
# Outline: as §1
# [43] = target: Neu5Ac(a2-6)Gal(b1-4)GlcNAc(b1-2)[Neu5Ac(a2-6)Gal(b1-4)GlcNAc(b1-4)]Man(a1-3)[GlcNAc(b1-4)][Neu5Ac(a2-6)Gal(b1-4)GlcNAc(b1-2)[Neu5Ac(a2-6)Gal(b1-4)GlcNAc(b1-6)]Man(a1-6)]Man(b1-4)GlcNAc(b1-4)GlcNAc
# Outline: as §1
# [44] = target: Neu5Ac(a2-6)Gal(b1-4)GlcNAc(b1-3)Gal(b1-4)GlcNAc
# Outline: as §1
# [45] = target: Neu5Ac(a2-6)Gal(b1-4)GlcNAc(b1-3)GalNAc
# Outline: as §1
# [46] = target: Neu5Ac(a2-8)Neu5Ac(a2-8)Neu5Ac(a2-8)Neu5Ac(a2-3)[GalNAc(b1-4)]Gal(b1-4)Glc
# Outline: as §1
# [47] = target: Neu5Ac9Ac(a2-3)Gal(b1-4)GlcNAc
# Outline: as §1
# [48] = target: Neu5Gc(a2-8)Neu5Gc(a2-3)Gal(b1-4)GlcNAc
# Outline: as §1
binder,measurement,setting,value
B1,glycan array binding signal (z-score),[1],-0.182
same,glycan array binding signal (z-score),[2],-0.261
same,glycan array binding signal (z-score),[3],-0.299
same,glycan array binding signal (z-score),[4],-0.216
same,glycan array binding signal (z-score),[5],-0.252
same,glycan array binding signal (z-score),[6],-0.168
same,glycan array binding signal (z-score),[7],-0.271
same,glycan array binding signal (z-score),[8],2.17
same,glycan array binding signal (z-score),[9],0.273
same,glycan array binding signal (z-score),[10],-0.051
same,glycan array binding signal (z-score),[11],-0.151
same,glycan array binding signal (z-score),[12],-0.249
same,glycan array binding signal (z-score),[13],8.35
same,glycan array binding signal (z-score),[14],4.73
same,glycan array binding signal (z-score),[15],4.58
same,glycan array binding signal (z-score),[16],0.63
same,glycan array binding signal (z-score),[17],7.59
same,glycan array binding signal (z-score),[18],11.5
same,glycan array binding signal (z-score),[19],1.48
same,glycan array binding signal (z-score),[20],0.224
same,glycan array binding signal (z-score),[21],-0.109
same,glycan array binding signal (z-score),[22],1.52
same,glycan array binding signal (z-score),[23],8.06
same,glycan array binding signal (z-score),[24],0.326
same,glycan array binding signal (z-score),[25],-0.158
same,glycan array binding signal (z-score),[26],-0.371
same,glycan array binding signal (z-score),[27],0.199
same,glycan array binding signal (z-score),[28],-0.058
same,glycan array binding signal (z-score),[29],-0.308
same,glycan array binding signal (z-score),[30],-0.019
same,glycan array binding signal (z-score),[31],0.881
same,glycan array binding signal (z-score),[32],1.49
same,glycan array binding signal (z-score),[33],1.68
same,glycan array binding signal (z-score),[34],-0.286
same,glycan array binding signal (z-score),[35],-0.05
same,glycan array binding signal (z-score),[36],-0.262
same,glycan array binding signal (z-score),[37],-0.274
same,glycan array binding signal (z-score),[38],-0.201
same,glycan array binding signal (z-score),[39],-0.181
same,glycan array binding signal (z-score),[40],-0.258
same,glycan array binding signal (z-score),[41],-0.175
same,glycan array binding signal (z-score),[42],-0.156
same,glycan array binding signal (z-score),[43],-0.31
same,glycan array binding signal (z-score),[44],-0.404
same,glycan array binding signal (z-score),[45],-0.218
same,glycan array binding signal (z-score),[46],-0.099
same,glycan array binding signal (z-score),[47],-0.318
same,glycan array binding signal (z-score),[48],-0.14
